Data reported in PubChem BioAssay (NCATS).
Several values for one entry are separate records, joined by “and”; a condition that tells them apart may be missing. Identical values can stand only once. Results filed as inconclusive are left out. A call without a number means that no potency is given here. Activity calls are given as the source filed them. Unless noted, calls come from the whole dose curve; as a rule, active = well fitted curve in the direction sought with a large enough effect; inconclusive = small, poorly fitted or top-dose-only effect, or another doubt; inactive = no such curve, though single readings can be large; an effect the other way counts as inactive or inconclusive.

Tests used:
[1] = biological target: Glutathione peroxidase 1 (Homo sapiens) (UniProt P07203); assay: Primary qHTS Assay for Inhibitors of Recombinant Selenoprotein Glutathione Peroxidase 1 (GPX1) (AID 1845191); note: nearly all actives have a fitted effect of over 65% in size
Summary of the method: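 GR-coupled assay: compounds preincubated 30 min at room temperature with GPX1, then reaction started with CHP; final 10 nM GPX1, 1 mM GSH, 0.5 mM CHP, 0.5 mM NADPH, 100 nM GR, 0.01% BSA, pH 7.5 Tris buffer. NADPH fluorescence (340/450 nm) read at 0 and 15 min.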

[2] = biological target: Phospholipid hydroperoxide glutathione peroxidase GPX4 (Homo sapiens) (UniProt P36969); assay: Primary qHTS Assay for Inhibitors of Recombinant Selenoprotein Glutathione Peroxidase 4 (GPX4) (AID 1845192); note: nearly all actives have a fitted effect of over 65% in size
Summary of the method: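 GR-coupled assay: recombinant GPX4 preincubated 30 min with compound at room temperature; final 200 nM GPX4, 1 mM GSH, 0.5 mM cumene hydroperoxide, 0.5 mM NADPH, 100 nM GR, 0.01% BSA, pH 7.5 Tris. NADPH fluorescence (340/450 nm) read at 0 and 15 min.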

[3] = biological target: Luciferin 4-monooxygenase (Photinus pyralis) (UniProt P08659); assay: Primary firefly luciferase (FLuc) qHTS assay for identification of artifact compounds. (AID 1845220); note: nearly all actives have a fitted effect of over 60% in size; note: potency is the fitted concentration of half-maximal effect
Summary of the method: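 Titrated compounds were incubated 15 min at RT, protected from light, with luciferin and ATP at 10 uM; reaction started with 10 nM FLuc, luminescence imaged at 5 min, and concentration-response fitted by Hill equation.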

[4] = Primary fluorescence-based thiol-reactive (MSTI) qHTS assay for identification of artifact compounds. (AID 1845221); note: nearly all actives have a fitted effect of over 65% in size; note: potency is the fitted concentration of half-maximal effect
Summary of the method: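 One-hour, room-temperature, dark incubation of compound with 4 uM MSTI in PBS (pH 7.4, 2% DMSO) precedes a fluorescence read at 525 nm excitation, 598 nm emission; Hill-equation fitting yields concentration-response values.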

[5] = tested on: Nanoluciferase (engineered Oplophorus gracilirostris luciferase); assay: Primary Nanoluciferase (NLuc) qHTS assay for identification of artifact compounds. (AID 1845222);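 note: NLuc secreted into diluted conditioned medium of S16 cells; series mostly up to about 54 µM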
Summary of the method: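 qHTS format, against NLuc in S16 cell-conditioned medium. Nano-Glo substrate 1:100 was added after 15 min at room temperature. Luminescence was taken after a further 5 min.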

[6] = qHTS drug screen for cell cycle checkpoint inhibitors in PARPi-resistant BRCA-mutant ovarian cancer cell lines. (AID 1963452; calls by dose curve; note: potency is the fitted concentration of half-maximal effect); conditions: PEO1/OlaR viability, CellTiter-Glo luminescence, 96 h; for Z-AUC: stronger effect = lower value
Summary of the method: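 PEO1, PEO4 and PEO1/OlaR ovarian cancer cells, 600 per well, exposed 96 h at 37C to a dilution series. Viability read by CellTiter-Glo luminescence, normalized to DMSO and empty wells; activity summarized as Z-AUC.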

[7] = Primary redox qHTS assay for identification of artifact compounds. (AID 1845223)
Summary of the method: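 Amplex Red (25 uM) and HRP (250 mU/mL) in HBSS, with compounds for 15 min, then 250 uM DTT for 30 min, room temperature, dark. Fluorescence 525/598 nm read; normalized to DMSO and 10 uM DA3003; Hill fit.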

[8] = measured here: PEO1 parental Z-AUC

Chain of Glutathione peroxidase 1 (Homo sapiens) (P07203 whole entry, looked up): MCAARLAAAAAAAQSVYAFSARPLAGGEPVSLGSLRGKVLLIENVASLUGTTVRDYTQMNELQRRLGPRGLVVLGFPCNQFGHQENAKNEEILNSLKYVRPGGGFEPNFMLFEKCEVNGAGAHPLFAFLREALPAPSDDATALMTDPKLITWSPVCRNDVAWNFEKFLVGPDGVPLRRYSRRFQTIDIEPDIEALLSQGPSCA
Chain of Phospholipid hydroperoxide glutathione peroxidase GPX4 (Homo sapiens) (P36969 whole entry, looked up): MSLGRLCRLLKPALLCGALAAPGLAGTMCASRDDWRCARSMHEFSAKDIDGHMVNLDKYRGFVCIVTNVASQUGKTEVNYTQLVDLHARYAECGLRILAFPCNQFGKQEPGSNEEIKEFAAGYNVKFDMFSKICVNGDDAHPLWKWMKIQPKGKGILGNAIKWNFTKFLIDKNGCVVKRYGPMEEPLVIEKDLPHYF

| Compound | Potency [1] | Potency [2] | Potency [3] | Potency [4] | Potency [5] | Z-AUC [6] | Z-AUC [6, 8] | Z-AUC ([6]; measured here: PEO4 Z-AUC) | Potency [7] | Potency [6] |
| --- | --- | --- | --- | --- | --- | --- | --- | --- | --- | --- |
| CC(C)[C@@H](CS(=O)(=O)C(C)C)N1C(=O)[C@@](C)(CC(=O)O)C[C@H](c2cccc(Cl)c2)[C@H]1c1ccc(Cl)cc1 | inactive | inactive | inactive | inactive | inactive | 1.18 (inactive) | 1.37 | 1.87 | – | – |
| C[C@H](NC(=O)CCc1nc2ccccc2c(=O)[nH]1)c1ccccc1 | inactive | inactive | inactive | inactive | – | – | – | – | inactive | – |
| CS(=O)(=O)N1CCC(NC(=O)c2[nH]ncc2NC(=O)c2c(Cl)cccc2Cl)CC1 | inactive | inactive | inactive | inactive | inactive | -1.39 (inactive) | -1.73 | -1.67 | inactive | – |
| C=C[C@H]1[C@H](O[C@@H]2O[C@H](CO)[C@@H](O)[C@H](O)[C@H]2O)OC=C(C(=O)OC)[C@H]1C[C@@H]1c2cc(O)c(O)cc2CCN1C(C)=O | inactive | inactive | inactive | – | inactive | – | – | – | – | – |
| Cc1nc(C)c(-c2ccc(C3CCC(CC(=O)O)CC3)cc2)nc1C(N)=O (stereo not drawn) | inactive | inactive | inactive | inactive | – | – | – | – | inactive | – |
| CC1=C(C(=O)O[C@@H]2O[C@H](COC3OCC(O)C(O)C3O)[C@@H](O)[C@H](O)[C@H]2O)C(C)(C)CCC1 (stereo partly drawn) | inactive | inactive | inactive | – | inactive | – | – | – | – | – |
| CN1CCN(C2CCC(n3cc(-c4ccc(Oc5ccccc5)cc4)c4c(N)ncnc43)CC2)CC1 (stereo not drawn) | inactive | inactive | inactive | inactive | inactive | -1.03 (inactive) | -1.14 | -0.439 | inactive | – |
| Cc1ccc(S(=O)(=O)c2ccc([N+](=O)[O-])o2)cc1 | inactive | inactive | inactive | 10.6 µM (active) | – | – | – | – | inactive | – |
| COC(=O)CCSCc1ccc(-c2onc(C)c2NC(=O)OC(C)c2ccccc2Cl)cc1 (stereo not drawn) | inactive | inactive | inactive | inactive | – | – | – | – | inactive | – |
| CC[C@]12C=CCN3CC[C@@]4(c5cc([C@@]6(C(=O)OC)C[C@H]7C[C@@H](C(C)(F)F)CN(Cc8c6[nH]c6ccccc86)C7)c(OC)cc5N(C)[C@H]4[C@@](O)(C(=O)OC)[C@@H]1OC(C)=O)[C@@H]32 | inactive | inactive | inactive | inactive | inactive | -2.08 (inactive) and -1.5 (inactive) | -0.895 and -0.96 | -1.63 and -1.07 | inactive | – |
| COc1cc(C(=O)NC2CCN(C)CC2)c(F)cc1Nc1ncc2c(n1)N(C1CCCC1)CC(F)(F)C(=O)N2C | inactive | inactive | inactive | inactive | inactive | – | -2.61 | -2.16 | – | 0.245 µM (active) |
| CC(O)(CC(=O)O)CC(=O)OCc1ccc(O[C@@H]2O[C@H](CO)[C@@H](O)[C@H](O)[C@H]2O)cc1 (stereo partly drawn) | inactive | inactive | inactive | – | inactive | – | – | – | – | – |
| Cc1ccccc1C#Cc1ccc(CCC(=O)O)cc1 | inactive | inactive | 4.26 µM (active) | inactive | – | – | – | – | inactive | – |
| O=C(C(c1ccccc1)c1ccccc1)N1CCN(CC(O)COc2cccc3ncccc23)CC1 (stereo not drawn) | inactive | inactive | inactive | inactive | inactive | 0.889 (inactive) | 0.623 | 0.296 | – | – |
| CC(C)CC1NC(=O)C2CC3(O)c4ccccc4NC3N2C1=O (stereo not drawn) | inactive | inactive | inactive | – | inactive | – | – | – | – | – |
| CC12CCC3c4ccc(O)cc4CCC3C1CC(OC1OC(C(=O)O)C(O)C(O)C1O)C2O (stereo not drawn) | inactive | inactive | inactive | inactive | – | – | – | – | inactive | – |
| CN1CCN(C(=O)c2ccc3cc(CCNc4ncnc5ccc(C#N)cc45)ccc3c2)CC1 | inactive | inactive | inactive | inactive | inactive | -0.0214 (inactive) | -0.289 | -0.499 | – | – |
| COc1cc2ncnc(Nc3ccc(F)c(Cl)c3)c2cc1NC(=O)/C=C/CN1CCCCC1 | inactive | inactive | inactive | inactive | inactive | – | -1.17 | -1.24 | – | 6.92 µM (active) |
| Cc1cc(Cl)ccc1COc1ccnn1-c1cc(C(=O)O)ccn1 | inactive | inactive | inactive | inactive | – | – | – | – | inactive | – |
